# Only some compounds are listed: those with a hit (about 2.8% of all), similar ones and a draw of the others.
# POLI inh: qHTS for Inhibitors of Polymerase Iota | Pol iota fluorescent replication assay, 10 min | DNA polymerase iota (Homo sapiens), Q9UNA4 | AID 588590, 2011 | Potency, µM (doses to about 115 µM), for inactives: top-dose activity, negative = inhibition, hits mostly inhibitors | actives 1% (n = 390,000); also: potency is read from the fitted curve at half-maximal effect
#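 Pol iota at 10 nM preincubated 15 min with compounds at room temperature; reaction started with fluorescent substrate, 50 nM final. Fluorescence read kinetically at 0 and 10 min; buffer-only wells as negative control.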
# WRN helicase inh: qHTS for Inhibitors of WRN Helicase; Potency, µM (titrated, usually from 114 µM), for inactives: at the highest dose activity change, negative = inhibition, actives largely listed as inhibitors; Bifunctional 3'-5' exonuclease/ATP-dependent helicase WRN (Homo sapiens), Q14191; actives 0.46% (n = 360,000); WRN helicase unwinding, fluorescent forked duplex, kinetic; also: potency is read from the fitted curve at half-maximal effect; % is scaled to controls: 0 for no effect and ±100 for the full control effect; nearly all actives have a fitted effect of over 55% in size
#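 Kinetic fluorescence helicase assay: unwinding of a quenched forked DNA duplex (100 nM final) with 2 mM ATP final raises red fluorescence (525/598 nm). Compounds sat 15 min at room temperature with 20 nM WRN beforehand.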
# Pol kappa inh: qHTS for Inhibitors of Polymerase Kappa; DNA polymerase kappa (Homo sapiens), Q9UBT6; actives 0.53% (n = 400,000); purified Pol kappa, fluorescent DNA synthesis assay, 10 min; AID 588579, 2011; Potency, µM (doses to about 107 µM), for the others: at the highest dose activity, negative = inhibition, usual class: inhibitors; also: potency is read from the fitted curve at half-maximal effect; % is scaled to controls: 0 for no effect and ±100 for the full control effect
#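 50 nM final substrate added after 15 min RT preincubation of 10 nM Pol kappa with compound; fluorescence read at 0 and 10 min.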
# POLB inh: qHTS Assay for Inhibitors of DNA Polymerase Beta; P06746; Pol beta primer extension/strand displacement, fluorescence kinetic; Potency, µM (series often up to 114 µM), for inactives: top-dose activity change, negative = inhibition, actives largely listed as inhibitors; actives 1.3% (n = 340,000); AID 485314, 2010; also: potency is read from the fitted curve at half-maximal effect; % is scaled to controls: 0 for no effect and ±100 for the full control effect
#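 10 nM enzyme + cpd, 15 min RT; start with substrate 50 nM final; read 0 min and after 10 min RT. Corrected, normalized data; 4-parameter Hill curve fit.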
# Pol eta inh: qHTS for Inhibitors of Polymerase Eta | recombinant Pol eta, fluorescent DNA replication assay | Potency, µM (doses to about 114 µM), inactives show at the top dose activity change, negative = inhibition, actives largely listed as inhibitors | actives 1.2% (n = 390,000) | DNA polymerase eta (Homo sapiens), Q9Y253; also: potency is read from the fitted curve at half-maximal effect; % is scaled to controls: 0 for no effect and ±100 for the full control effect
# Target sequence (Q9Y253 whole entry, looked up): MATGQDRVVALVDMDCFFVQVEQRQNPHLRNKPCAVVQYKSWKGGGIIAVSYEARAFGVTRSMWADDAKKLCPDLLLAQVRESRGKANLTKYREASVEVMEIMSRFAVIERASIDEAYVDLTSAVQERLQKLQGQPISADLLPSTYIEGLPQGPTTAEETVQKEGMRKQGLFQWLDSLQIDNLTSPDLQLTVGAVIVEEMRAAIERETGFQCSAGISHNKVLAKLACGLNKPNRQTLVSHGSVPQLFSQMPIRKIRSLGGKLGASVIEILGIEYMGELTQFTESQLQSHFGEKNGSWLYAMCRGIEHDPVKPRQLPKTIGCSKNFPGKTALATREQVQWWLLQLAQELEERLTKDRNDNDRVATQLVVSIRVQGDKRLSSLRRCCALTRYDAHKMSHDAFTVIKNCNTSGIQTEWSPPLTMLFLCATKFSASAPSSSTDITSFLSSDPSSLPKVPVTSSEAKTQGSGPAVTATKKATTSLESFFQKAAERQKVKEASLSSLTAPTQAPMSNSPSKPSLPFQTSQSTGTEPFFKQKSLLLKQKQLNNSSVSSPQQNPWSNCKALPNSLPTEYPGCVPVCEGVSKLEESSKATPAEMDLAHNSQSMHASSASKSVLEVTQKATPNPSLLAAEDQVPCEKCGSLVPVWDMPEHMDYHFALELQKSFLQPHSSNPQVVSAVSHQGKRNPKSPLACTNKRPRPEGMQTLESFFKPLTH
#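 Fluorescent replication assay: 50 nM final substrate added after a 15 min room-temperature compound preincubation with 10 nM enzyme. Signal taken at 0 min and again at 10 min.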
# PI5P4Ka inh: qHTS for Inhibitors of phosphatidylinositol 5-phosphate 4-kinase (PI5P4K); actives 1.2% (n = 330,000); Phosphatidylinositol 5-phosphate 4-kinase type-2 alpha (Homo sapiens), P48426; PI5P4Kalpha enzyme, ADP-Glo luminescence, 60 min; stronger effect = lower value; max response, %; AID 652105, 2013; active = max response of -50% or lower; inconclusive = between -30% and -50%; inactive = -30% or higher; also: value at the top dose of about 77 µM; % is scaled to controls: 0 for no effect and ±100 for the full control effect
#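 Single end-point luminescence (ADP-Glo) quantified ADP from PI5P4Kalpha turnover; ATP 5 microM final, 1 h at RT, 0.1% CHAPS and 0.28 mM EGTA in HEPES pH 7.4.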
# Active calls of the source: *; ? = inconclusive; nt = no result shown; [ ] = dose if it differs, or a comment. Unless noted, calls follow the shape of the dose curve; as a rule, active = well fitted curve in the direction sought with a large enough effect; inconclusive = small, poorly fitted or top-dose-only effect, or another doubt; inactive = no such curve, though single readings can be large; an effect the other way counts as inactive or inconclusive.
SMILES,POLI inh,WRN helicase inh,Pol kappa inh,POLB inh,Pol eta inh,PI5P4Ka inh
CCCCCCCCCCCCCCCC[n+]1cccc2ccccc21,?,?,-16.3%,26.6%,-23.5%,-59.1*
Cc1c(C)c2ccc(OCC(=O)Nc3ccc(S(N)(=O)=O)cc3)c(C)c2oc1=O,?,-13.6%[57.1 µM],?,31.6µM*,?,-2.6
C#CCOCCOCCOCCNc1nc(N2CCN(C(=O)Cn3cc(CCCN=C(N)N)nn3)CC2)nc(N2CCN(C(=O)[C@H](C)n3cc(CCCN=C(N)N)nn3)CC2)n1,?,1.4%,?,39.8µM*,-14.6%,-2.0
CC(C)N(C(=O)Cn1cc(S(=O)(=O)CC(=O)Nc2ccccc2)c2ccccc21)C(C)C,-12.7%,-10.7%,-4.8%,?,?,0.0
Oc1ccc(-c2nc3ccccc3s2)c(O)c1,-27.7%,8.6%,-6.8%,-23.0%,-19.1%,20.3
O=C(N/N=C/c1ccc([N+](=O)[O-])o1)c1cn(-c2ccccc2)nc1-c1ccc(Cl)cc1,-6.8%,8.2%,-7.3%,?,8.2%,-10.2
CN(C)C/C=C/C(=O)Nc1cccc(-c2c[nH]c3ncnc(Oc4ccc(NC(=O)CC(=O)Nc5ccc(F)cc5)cc4F)c23)c1,?,-2.0%,-5.7%,nt,-8.0%,-50.3*
COc1ccc(-c2nc(SCCOc3ccccc3Cl)n3[nH]c(=O)cc3n2)cc1,-20.0%,nt,-21.0%,-31.3%,-4.9%,nt
Cc1ccc(CNC(=O)c2ccc3c(=O)n(CCCN4CCCC4=O)c(=S)[nH]c3c2)cc1,29.1%,-2.7%,-7.8%,31.6µM*,3.9%,-0.3
COc1ccc2cc([S+]([O-])Cc3ncc(C)c(OC)c3C)nc2c1,nt,nt,4.0%[60.1 µM],nt,nt,nt
CCN(CC)C(=O)Cn1c(=O)cc(C)c2c(C)nn(-c3cccc(Cl)c3C)c21,-5.9%,nt,-4.5%,-14.6%,-10.3%,nt
Cc1cc(NC(=O)COc2cccc3cccnc23)no1,nt,nt,nt,31.6µM*,nt,nt
COCCNc1cc(-c2ccccc2C)ncn1,nt,nt,31.6µM*,nt,nt,nt
N#CC1=C(N)Oc2n[nH]c(-c3cccs3)c2C1c1ccoc1 (stereo unspecified),?,44.7µM*,-20.5%,-17.0%,?,-55.3*
CCCN1CCN(c2cc3c(cc2F)c(=O)c(S(=O)(=O)c2ccc(CC)cc2)cn3CC)CC1,26.0%,nt,5.0%,-9.3%,-18.4%,nt
COC/C=C/C1=CC2=CC(=O)C(C)(OC(=O)c3ccco3)C(=O)C2=CO1 (stereo unspecified),nt,nt,nt,28.2µM*,nt,nt
Cc1ccc(-c2cc(C(=O)N3CCN(c4ccc(F)cc4)CC3)c3ccccc3n2)o1,35.5µM*,-18.7%,-21.0%,28.2µM*,?,?
O=C(Nc1cc(-c2ccccc2)sc1C(=O)O)c1cccc(F)c1,?,-21.0%,-15.6%,70.8µM*,?,-27.7
CCCC(=O)N1c2nc(C(C)C)nn2C2(CCCCC2)[C@@H]2CCCC[C@@H]21,9.7%,nt,-13.4%,-5.3%,-8.4%,nt
Cc1ccc(C)c2c(C)ccnc12,56.8%,nt,-8.8%,nt,nt,nt
O=C(O)CCc1ccc(-c2ccc(Br)cc2)n1Cc1ccco1,50.1µM*,-11.8%[57.1 µM],-37.9%,?,56.2µM*,nt
CCCCCN1CC(O)=C(c2nc3ccccc3[nH]2)C1=N,67.3%,6.0%,-7.7%,31.6µM*,5.6%,1.6
CC(=O)N(/N=C1\Sc2ccccc2C1=O)c1cccc(C)c1,?,-12.7%[11.6 µM],0.7%,-1.8%,20µM*,0.7
CC(C)(C)N=Cc1c(O)ccc2oc3c(c12)CCCC3,?,3.1%[11.6 µM],-75.1%,0.1%,39.8µM*,-2.1
CN(C)c1ccc(CNC(=O)C2CCCN(S(=O)(=O)c3ccc4c(c3)oc(=O)n4C)C2)cc1 (stereo unspecified),19.0%,nt,-8.0%,18.5%,-17.4%,nt
SMILES,POLI inh,WRN helicase inh,Pol kappa inh,POLB inh,Pol eta inh,PI5P4Ka inh
CC1Sc2ccc(S(=O)(=O)N3CCC(C(=O)Nc4ccc(Cl)cc4)CC3)cc2NC1=O (stereo unspecified),?,79.4µM*,?,?,?,0.6
COc1cc(/C=C2\C(=N)N3N=C(C(C)C)SC3=NC2=O)ccc1OCCOc1ccc(NC(C)=O)cc1,-13.2%,-18.2%,-1.6%,-18.2%,-6.2%,-4.7
Clc1ccccc1-c1ccc2ncnc(NCc3cccs3)c2c1,-5.0%,nt,-12.8%,nt,-8.8%,nt
COc1ccc(C(=O)NCCc2c[nH]c3ccccc23)cc1OC,12.9%,4.2%,-9.8%,-30.0%,2.2%,2.3
COc1cc(/C=N/NC(=O)CC#N)cc(Br)c1O,44.7µM*,-10.6%,-16.0%,6.2%,-27.5%,?
NC(c1ccccc1)c1csc(NC(=O)NCC2CCCCC2)n1 (stereo unspecified),nt,-9.1%,nt,nt,nt,-9.1
CC(/C=N/n1c(-c2ccco2)n[nH]c1=S)=C\c1ccco1,?,-25.3%,-6.3%,28.2µM*,?,-27.5
Cc1c(Cl)cnc(NC(=O)COC(=O)c2ccc3ncsc3c2)c1Cl,?,-19.6%[57.1 µM],-10.5%,-13.9%,?,-22.0
O=C(NCc1cccnc1)c1nn(-c2ccc(F)cc2)nc1CO,20.0%,nt,-15.2%,-3.7%,-9.6%,nt
Cc1ccc(-c2cc(C(=O)N/N=C/C(Br)=C/c3ccccc3)n[nH]2)o1,?,-10.7%[11.6 µM],?,35.5µM*,-4.7%,?
Cc1cccc(/C=C2/Sc3ccc(C(=O)NCCN4CCCC4)cc3NC2=O)c1,46.8%,-4.9%,-4.3%,?,-31.2%,-12.4
O=C(O)c1ccc(Cl)c2c1C1C=CCC1C(c1ccccn1)N2 (stereo unspecified),nt,nt,nt,8.91µM*,nt,nt
COc1cc(/C=C2\C(=N)N3N=C(C)SC3=NC2=O)cc(OC)c1OCCOc1ccccc1C,?,-11.2%,-12.7%,3.7%,-8.6%,-16.1
CC(=O)Oc1ccccc1C(=O)Nc1ccccc1,?,nt,-21.9%,nt,-13.7%,nt
Cc1cc(=O)c2cc3nc(-c4cccnc4)oc3c(Br)c2o1,nt,nt,nt,39.8µM*,nt,nt
O=C(CCCn1c(=O)c2cccn2c2ccccc21)Nc1cccc(Cl)c1,0.3%,nt,-25.8%,44.7µM*,nt,nt
O=S(=O)(c1ccccc1)N1CCC(n2cnc3ccccc32)CC1,95.9%,4.8%,4.7%,1.4%,-5.1%,-8.7
